Inhibition data for nine compounds are collected here from ChEMBL document CHEMBL1157539, “Thousands of chemical starting points for antimalarial lead identification” (Nature, 2010).

What all share (type): functional
The subject of experiment [1] is Plasmodium falciparum. Description: GSK_TCMDC: Inhibition of Plasmodium falciparum 3D7 in whole red blood cells, using parasite LDH activity as an index of growth. Test compounds present at 2uM.
Experiment [2] deals with Plasmodium falciparum. Description: GSK_TCMDC: Inhibition of Plasmodium falciparum Dd2 in whole red blood cells, using parasite LDH activity as an index of growth. Test compounds present at 2uM.
For experiment [3], the system named is HepG2. Description: GSK_TCMDC: Percent inhibition of human HepG2 cell line. Test compounds present at 10uM.

For `Fc1ccc2[nH]c(-c3ccc(-c4ccc(CN5CCN(CCN6CCOCC6)CC5)cc4)s3)nc2c1.O=C(O)C(F)(F)F`, the Inhibition in experiment [1] is listed as 99%; in experiment [2], 98%; in experiment [3], 39%.
Take `CC1CCN(Cc2ccc(NC(=O)c3cc4ccc5cccnc5c4[nH]3)cc2)CC1`: the Inhibition stood at 100% in experiment [1], 93% in experiment [2] and 10% in experiment [3].
For `CC(NCCc1cccc(Cl)c1)C(O)c1ccc(OCCCCCCOc2ccc(C(O)C(C)NCCc3cccc(Cl)c3)cc2)cc1` (configuration not stated), in that order: 100%, 100% and 96%.
For the compound `NC(=O)c1ccsc1NC(=O)CNC(c1ccc(F)cc1)c1cccs1` (configuration not stated), the values for the Inhibition in experiment [1], in experiment [2] and in experiment [3] were 92%, 71% and 31%, respectively.
Take `COCCN1CCN(Cc2ccc(-c3ccc(-c4nc5cc(F)ccc5[nH]4)cc3)cc2)CC1.O=C(O)C(F)(F)F`: the Inhibition amounted to 100% in experiment [1], 99% in experiment [2] and 25% in experiment [3].
For `Oc1ccc(Cl)c2c1C(c1ccccc1)=NCC2`, in that order: 95%, 43% and 0%.
Take `Cl.O=S(=O)(Nc1ccc2nccc(N3CCNCC3)c2c1)c1ccc2c(Cl)cccc2c1`: the Inhibition in experiment [1] amounted to 100%; in experiment [2], 2%; in experiment [3] it was 11%.
In the same order, the values of `O=C(NC1CCN(CC2(c3ccccc3)CCCC2)CC1)c1n[nH]cc1Cl` are 83%, 87% and 0%.
Regarding `COc1ccc(S(=O)(=O)NCCCC2CCN(CCCCCNC(=O)C=Cc3ccc(Cl)c(Cl)c3)CC2)cc1`, the Inhibition in experiment [1] came out at 85%; in experiment [2], 12%; in experiment [3], 24%.
